Measurements taken from PubChem BioAssay (Tox21).
Records with an inconclusive call do not appear. A call without a number means that no potency is given here. Active and inactive are the calls of the source. Calls follow the shape of the full dose curve.

Key:
[1] = molecular target: Acetylcholinesterase (Homo sapiens) (UniProt P22303); experiment: Acetylcholinesterase (AChE) small molecule antagonists: colormetric cell-based qHTS assay (AID 1347395); also: nearly all actives have a fitted effect of over 30% in size
Acetylcholinesterase (Homo sapiens), sequence (P22303 whole entry, looked up): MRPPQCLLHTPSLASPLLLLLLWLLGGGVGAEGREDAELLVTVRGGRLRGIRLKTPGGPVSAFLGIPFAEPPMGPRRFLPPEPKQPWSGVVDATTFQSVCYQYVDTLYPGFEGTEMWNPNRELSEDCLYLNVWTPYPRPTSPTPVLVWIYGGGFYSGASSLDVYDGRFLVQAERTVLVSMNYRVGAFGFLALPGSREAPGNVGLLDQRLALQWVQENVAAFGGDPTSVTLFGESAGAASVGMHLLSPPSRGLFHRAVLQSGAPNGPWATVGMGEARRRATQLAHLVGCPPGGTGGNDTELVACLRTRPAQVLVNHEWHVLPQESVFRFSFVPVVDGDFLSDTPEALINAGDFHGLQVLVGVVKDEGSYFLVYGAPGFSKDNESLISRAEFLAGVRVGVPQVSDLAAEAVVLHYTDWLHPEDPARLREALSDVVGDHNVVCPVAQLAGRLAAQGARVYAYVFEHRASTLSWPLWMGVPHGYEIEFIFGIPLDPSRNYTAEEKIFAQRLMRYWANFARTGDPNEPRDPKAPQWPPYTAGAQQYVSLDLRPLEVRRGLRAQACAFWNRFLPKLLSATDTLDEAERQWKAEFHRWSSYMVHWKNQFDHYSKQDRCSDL
Outline: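 Quantitative HTS in attached SH-SY5Y cells: 30 min compound exposure, then 90 min with acetylthiocholine and DTNB at 37 C; colour from thiocholine reports AChE activity.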

[2] = molecular target: Acetylcholinesterase (Homo sapiens) (UniProt P22303); experiment: Acetylcholinesterase (AChE) small molecule antagonists: enzyme-based qHTS assay (AID 1347397); details: Potency: AChE enzyme activity inhibition; outcome: AChE enzyme activity inhibition; also: nearly all actives have a fitted effect of over 55% in size
Outline: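 Colorimetric DTNB readout of acetylthiocholine hydrolysis, 10 min at room temperature, after 30 min room-temperature exposure of 50 mU/mL recombinant human enzyme to compound; DMSO vehicle control.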

[3] = molecular target: Acetylcholinesterase (Homo sapiens) (UniProt P22303); experiment: Acetylcholinesterase (AChE) small molecule antagonists: fluorescence cell-based qHTS assay (AID 1347398); details: Potency: AChE activity; outcome: AChE activity; also: nearly all actives have a fitted effect of over 50% in size
Outline: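 Cellular AChE activity read as thiocholine from acetylthiocholine hydrolysis, detected by Thiolite Green fluorescence at 490/520 nm after 40 min at room temperature. Compounds were pre-incubated 30 min at 37 C on adherent SH-SY5Y cells.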

[4] = molecular target: Acetylcholinesterase (Homo sapiens) (UniProt P22303); experiment: Acetylcholinesterase (AChE) small molecule antagonists: enzyme-based qHTS assay with human liver microsomes (AID 1347399); details: Potency: qHTS inhibition; outcome: qHTS inhibition; also: nearly all actives have a fitted effect of over 60% in size
Outline: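 Recombinant human AChE (50 mU/mL in the enzyme mix) and human liver microsomes (0.25 mg/mL final) were preincubated with compound and NADPH (0.25 mg/mL final) for 30 min at 37 C. Acetylthiocholine/DTNB was then added; thiocholine was read colorimetrically after 10 min at room temperature.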
Potency is read from the fitted curve at half-maximal effect.

Row | Compound | Potency [1] | Potency [2] | Potency [3] | Potency [4]
1 | C=CCCC=C | inactive | inactive | inactive | inactive
2 | Cc1ccccc1C(OCCN(C)C)c1ccccc1 (stereo not given) | inactive | inactive | inactive | inactive
3 | Cc1nc2ccccc2s1 | inactive | inactive | inactive | inactive
4 | N[C@H]1C(O)O[C@H](CO)[C@H](O)[C@@H]1O (stereo not given in full) | inactive | inactive | inactive | inactive
5 | COc1ccc(N)c([N+](=O)[O-])c1 | inactive | inactive | inactive | inactive
6 | Oc1cccc2[nH]ccc12 | inactive | inactive | inactive | inactive
7 | O=C(O)c1cn(C2CC2)c2cc(Cl)c(F)cc2c1=O | inactive | inactive | inactive | inactive
8 | CC(C)=CCC1C(=O)N(c2ccccc2)N(c2ccccc2)C1=O | inactive | inactive | inactive | inactive
9 | Cc1cc(Cc2ccc(N)c(C)c2)ccc1N | inactive | inactive | inactive | inactive
10 | CCN1CCCC(OC(=O)C(c2ccccc2)c2ccccc2)C1 (stereo not given) | inactive | inactive | inactive | inactive
11 | Cc1cc(=O)[nH]c(=S)[nH]1 | inactive | inactive | inactive | inactive
12 | COc1ccc(C(=O)/C(Br)=C\C(=O)O)cc1 | inactive | inactive | inactive | inactive
13 | O=C(O)c1ccc(Cl)cc1Cl | inactive | inactive | inactive | inactive
14 | c1ccc(CNc2ncnc3c2ncn3C2CCCCO2)cc1 (stereo not given) | inactive | inactive | inactive | inactive
15 | Cc1cccc2n[nH]nc12 | inactive | inactive | inactive | inactive
16 | CCCCC/C(=C\c1ccccc1)CO | inactive | inactive | inactive | inactive
17 | O=C(O)c1ccc(OCCCOc2ccc(C(=O)O)cc2)cc1 | inactive | inactive | inactive | inactive
18 | O=Nc1ccc(NO)cc1 | inactive | inactive | inactive | inactive
19 | CC(=O)N(CC(O)CO)c1c(I)c(C(=O)NCC(O)CO)c(I)c(C(=O)NCC(O)CO)c1I (stereo not given) | inactive | inactive | inactive | inactive
20 | COc1ccc(-c2coc3cc(O)cc(O)c3c2=O)cc1 | inactive | inactive | inactive | inactive

Row | Compound | Potency [1] | Potency [2] | Potency [3] | Potency [4]
21 | Cc1ccc(O)c2ncccc12 | inactive | inactive | inactive | inactive
22 | Cc1cccc(S(=O)(=O)O)c1C | inactive | inactive | inactive | inactive
23 | COc1cc([N+](=O)[O-])ccc1N | inactive | inactive | inactive | inactive
24 | Oc1ccc(O)c2c(O)cccc12 | inactive | inactive | inactive | inactive
25 | CCc1cccc(CC)c1N(COC)C(=O)CS(=O)(=O)O | inactive | inactive | inactive | inactive
26 | Cc1c(NC(=O)c2cccnc2)c(=O)n(-c2ccccc2)n1C | inactive | inactive | inactive | inactive
27 | CCC(C)(C)C1CCC(OC)CC1 (stereo not given) | inactive | inactive | inactive | inactive
28 | CSCC[C@H](NC(=O)[C@H](Cc1c[nH]c2ccccc12)NC(=O)CCNC(=O)OC(C)(C)C)C(=O)N[C@@H](CC(=O)O)C(=O)N[C@@H](Cc1ccccc1)C(N)=O | inactive | inactive | inactive | inactive
29 | CCCC(C)CCC(C)=O (stereo not given) | inactive | inactive | inactive | inactive
30 | Cc1cc(C)cc(O)c1 | inactive | inactive | inactive | inactive
31 | C[C@H](CCC(=O)O)[C@H]1CC[C@H]2[C@@H]3CC[C@@H]4C[C@H](O)CC[C@]4(C)[C@H]3CC[C@]12C | inactive | inactive | inactive | inactive
32 | CC(CN(CCN(CC(C)OCCO)CC(C)OCCO)CC(C)OCCO)OCCO (stereo not given) | inactive | inactive | inactive | inactive
33 | O=c1[nH]c2ccc(S(=O)CCN3CCC(Cc4ccc(F)cc4)CC3)cc2o1 (stereo not given) | 6.33 µM (active) | 5.64 µM (active) | 1.12 µM (active) | 35.6 µM (active)
34 | Cc1ccc(S(=O)(=O)NC(=O)NN2CC3CCCC3C2)cc1 (stereo not given) | inactive | inactive | inactive | inactive
35 | CC/C(C)=N/O | inactive | inactive | inactive | inactive
36 | Cc1ccc(N(C)C)cc1 | inactive | inactive | inactive | inactive
37 | CCCCOCCOCCOC(C)=O | inactive | inactive | inactive | inactive
38 | C[C@H]1C[C@H]2[C@@H]3CCC4=CC(=O)C=C[C@]4(C)[C@H]3C(=O)C[C@]2(C)[C@@]1(O)C(=O)CO | inactive | inactive | inactive | inactive
39 | CCCCCCCCN | inactive | inactive | inactive | inactive
40 | CCOc1cc(OCC)c(C(=O)CCC(=O)O)cc1OCC | inactive | inactive | inactive | inactive

Row | Compound | Potency [1] | Potency [2] | Potency [3] | Potency [4]
41 | Cc1c(O)cccc1O | inactive | inactive | inactive | inactive
42 | c1ccc(CCCc2ccncc2)cc1 | inactive | inactive | inactive | inactive
43 | Cc1ccccc1OCC(O)CO (stereo not given) | inactive | inactive | inactive | inactive
44 | CCOC(=O)COC(=O)c1ccccc1C(=O)OCC | inactive | inactive | inactive | inactive
45 | O[C@@H](c1cc(C(F)(F)F)nc2c(C(F)(F)F)cccc12)[C@H]1CCCCN1 | inactive | inactive | inactive | inactive
46 | O=C1c2ccccc2C(=O)C1c1nc2ccccc2c(Br)c1O | inactive | inactive | inactive | inactive
47 | CCCCC/C=C\C/C=C\CCCCCCCC(=O)O | inactive | inactive | inactive | inactive
48 | O=C(Cl)c1c(Cl)c(Cl)c(C(=O)Cl)c(Cl)c1Cl | inactive | inactive | inactive | inactive
49 | Oc1cc(O)c2c(c1)O[C@H](c1ccc(O)c(O)c1)[C@H](O)C2 | inactive | inactive | inactive | inactive
50 | [Cl][Bi]([Cl])([c]1ccccc1)([c]1ccccc1)[c]1ccccc1 | inactive | inactive | inactive | inactive
51 | c1ccc(Nc2ccccc2)cc1 | inactive | inactive | inactive | inactive
52 | CC(C)(C)C(=O)C(=O)O | inactive | inactive | inactive | inactive
53 | O=C1c2cccc(O)c2C(=O)c2c(O)cccc21 | inactive | inactive | inactive | inactive
54 | CO/N=C(\C(=O)O)c1csc(NC(=O)CCl)n1 | inactive | inactive | inactive | inactive
55 | CCC1CO1 (stereo not given) | inactive | inactive | inactive | inactive
56 | CNc1ncnc2nc[nH]c12 | inactive | inactive | inactive | inactive
57 | O=[N+]([O-])c1cccc(C(F)(F)F)c1 | inactive | inactive | inactive | inactive
58 | CC(C)(C)CC(=O)OCC(=O)[C@@]1(O)CC[C@H]2[C@@H]3CCC4=CC(=O)C=C[C@]4(C)[C@H]3[C@@H](O)C[C@@]21C | inactive | inactive | inactive | inactive
59 | Cc1cc(F)ccc1-c1cc(N2CC[C@@H](O)[C@H]2CO)ncc1N(C)C(=O)C(C)(C)c1cc(C(F)(F)F)cc(C(F)(F)F)c1 | inactive | inactive | inactive | inactive
60 | CCO/C=C1\N=C(c2ccccc2)OC1=O | inactive | inactive | inactive | inactive
